Hits are enriched below; roughly 19% of the tested compounds scored in any of these assays.
ELG1 repair inh: ELG1-dependent DNA repair inhibition; HEK293T ELG1-luciferase reporter, luminescence, 16 h; DNA damage induced by 5-fluorouridine; Potency, µM (highest dose often 46.1 µM), for the others: at the top dose activity change, negative = inhibition, most hits filed as inhibitors; actives 2.3% (n = 330,000); AID 504467; note: potency is the fitted concentration of half-maximal effect; nearly all actives have a fitted effect of over 55% in size
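Step one: seed 2,000 cells per well. Step two: pin-transfer compound or DMSO alongside 5-fluorouridine. Step three: incubate 16 hr, 37 °C, 5% CO2. Step four: add ONE-Glo, wait 30 min, read luminescence.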
HT1080-NT tox: kills 2HG-producing HT-1080-NT fibrosarcoma cells. HT-1080-NT fibrosarcoma viability, CellTiter-Glo ATP luminescence, 48 h. Potency, µM (series often up to 46.1 µM), for inactives: top-dose activity, negative = less viability, most hits filed as cytotoxic. actives 1.6% (n = 360,000). AID 686970;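 note: NT is the 2HG producing partner of a matched IDH1 knockdown line; potency is the fitted concentration of half-maximal effect; 0% = DMSO-treated cells and -100% = media-only wells without cells; nearly all actives have a fitted effect of over 55% in size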
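HT-1080-NT fibrosarcoma cells (2HG-overproducing), 750 cells/well in RPMI with 5% FBS, dosed after 2 h and incubated 48 h at 37C. CellTiter-Glo luminescence normalized to DMSO and no-cell wells; concentration-response curves fitted and classed.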
HT1080 IDH1KD tx: HT-1080 IDH1 knockdown cell toxicity (counter line); HT-1080 IDH1 knockdown viability, ATP luminescence, 48 h; Potency, µM (series often up to 46.1 µM), for the others: at the top dose activity, negative = toxicity, most hits filed as cytotoxic; actives 2% (n = 360,000); AID 686971;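 note: potency is the fitted concentration of half-maximal effect; 0% = DMSO wells and -100% = cell-free medium wells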
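Using the IDH1-knockdown HT-1080 line run in the same batch and compound series as the NT line, viability after 48 h at 37 °C was determined by CellTiter-Glo luminescence and expressed as % activity.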
IL-1B inflam inh: inhibitors of inflammasome signaling (IL-1 beta secretion). activity change, % at 57.5 µM. THP-1 LPS/ATP IL-1B secretion, AlphaLISA, 16 h; hits give low values. actives 4.7% (n = 360,000); in the data active = activity change below about -50%; inconclusive = mostly about -30% to -49%
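THP-1 cells pretreated 1 hr with compounds (up to 57.5 uM final), then stimulated with LPS (250 ng/mL final) plus ATP (1.25 mM final); secreted IL-1B measured by AlphaLISA after 16 hr, decreased signal indicating inhibition.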
DT40 TDP1 no CPT: qHTS for Inhibitors of human tyrosyl-DNA phosphodiesterase 1 (TDP1): qHTS in cells in absence of CPT | DT40 Tdp1-/- hTDP1 cells, no CPT, ATP luminescence, 48 h | Potency, µM (series often up to 46.2 µM), without a hit: top-dose activity change, negative = growth inhibition, hits mostly inhibitors | actives 15% (n = 420,000) | AID 686978, 2013; note: potency is the fitted concentration of half-maximal effect; nearly all actives have a fitted effect of over 55% in size
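Chicken DT40 Tdp1-/- cells stably complemented with human TDP1 were seeded at 400 cells/well with DMSO in place of 20 nM camptothecin. After compound pinning, cells grew at least 48 hr at 37 °C; viability read by CellTiter-Glo luminescence.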
DT40 TDP1 CPT: DT40-hTDP1 cell growth loss with CPT. chicken DT40 Tdp1-/-;hTDP1 cells + 20 nM CPT, ATP luminescence, 48 h. Potency, µM (titrated, usually from 46.2 µM), for the others: at the highest dose activity change, negative = growth inhibition, most hits filed as inhibitors. actives 12% (n = 420,000); note: potency is the fitted concentration of half-maximal effect; nearly all actives have a fitted effect of over 55% in size
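Chicken DT40 Tdp1-/- cells complemented with human TDP1, 400 cells/well, exposed to compounds plus 20 nM camptothecin for at least 48 h at 37 C; viability read as ATP content by CellTiter-Glo luminescence.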
The depositor's hits bear a star; i = inactive; ? = inconclusive; . = no result shown; ! = a repeat was not active. Unless noted, calls come from the whole dose curve; as a rule, active = well fitted curve in the direction sought with a large enough effect; inconclusive = small, poorly fitted or top-dose-only effect, or another doubt; inactive = no such curve, though single readings can be large; an effect the other way counts as inactive or inconclusive. Unless noted, % is set by controls: 0 for no effect and ±100 for the full control effect.

SMILES	ELG1 repair inh	HT1080-NT tox	HT1080 IDH1KD tx	IL-1B inflam inh	DT40 TDP1 no CPT	DT40 TDP1 CPT
CC(=O)c1ccc(NC(=O)Cn2ncc3c(C)n(Cc4ccc(F)cc4)c(C)c3c2=O)cc1	.	.	.	.	-17%	1%
Cc1noc(C)c1C(=O)N1CCC2(CC1)CCN(c1ccncc1)CC2	.	.	.	.	?	-26%
N#CC1=C(N)NC(SCc2ccc(Cl)cc2)=C(C#N)C12CCCCC2	-6%	?	21µM*	-5	?	?
COc1ccc(-c2c3c(cc(C)[n+]2[O-])oc2ccc(OC)cc23)cc1	?	-7%	-9%	?	?	26µM*
CC(=O)c1sc(N/N=C\c2c(O)ccc3ccccc23)nc1C	.	?	-24%	74	0.92µM*	0.92µM*
CCOC(=O)c1nnc(-c2ccc(C)cc2)nc1Sc1ccccc1Cl	0%	-9%	1%	-97*	16µM*	?
COCCNC(=O)CSc1c2c(nc3ccc(Cl)cc13)CCCC2	?	-21%	-29%	?	?	16µM*
CCCCOc1ccc(C(=O)N/C(=C/C=C/c2ccccc2)C(=O)NCCO)cc1	0%	-3%	-8%	-53*	-2%	-2%
CCOc1ccccc1CNC(=O)C(CC)n1nc(C)c2c(C)n(-c3ccccc3)nc2c1=O (centres undefined)	.	.	.	.	?	18µM*
NC(=O)c1ccc(NC(=O)COC(=O)C2CCN(S(=O)(=O)c3cccs3)CC2)cc1	4%	7%	1%	16	-10%	1%
COc1ccc(OC)c(C(C)NC(=O)Nc2cccc(C(C)=O)c2)c1 (centres undefined)	-10%	6%	-1%	-6	-12%	-11%
COCCn1c(-c2ccc(Cl)cc2)cnc1SCC(=O)NCCc1ccc(OC)c(OC)c1	?	0%	-16%	?	?	21µM*
O=C1/C(=C/c2ccccc2)SC(=S)N1CCCC(=O)N1CCCCC1CCO (centres undefined)	?	-10%	-6%	-59*	?	?
CCOc1ccc(S(=O)(=O)N2CCCC(C(=O)NCCN3CCOCC3)C2)cc1Cl (centres undefined)	-7%	-9%	-8%	-7	-15%	?
COc1ccc(C(=O)Nc2cccc(C(=O)NCc3ccccc3)c2)cc1	-10%	-24%	?	4	?	21µM*
CCCn1c(COc2ccccc2)nc2ccccc21	14%	-16%	-15%	?	?	?
CCCn1c(NC(=O)c2ccc([N+](=O)[O-])o2)nc2ccccc21	?	-20%	?	-20	?	21µM*
C[C@H]1CN([C@@H](C)CO)C(=O)Cc2cc(NC(=O)Cn3cnnn3)ccc2O[C@H]1CN(C)Cc1ccncc1	23%	11%	8%	73	-11%	4%
CC(Sc1ccc(S(=O)(=O)N(C)C)cn1)C(=O)NC1CCCC1 (centres undefined)	2%	1%	-6%	36	5%	-3%
O=C1/C(=C/c2ccccc2F)SC(=S)N1CCC(=O)N1CCCCC1CCO (centres undefined)	-8%	-19%	?	-99*	15µM*	?
c1ccc(-c2onc(-c3ccco3)c2-c2ccc3c(c2)OCO3)cc1	1%	-3%	12%	-9	11µM*!	10µM*!
Cc1cc(C)cc(C(O)c2ncc(-c3ccccc3C(F)(F)F)[nH]2)c1 (centres undefined)	.	4%	4%	12	?	?
CC1(C(=O)NS(=O)(=O)c2cccc(Cl)c2)CCN1C(=O)C1CCCCC1 (centres undefined)	.	4%	18%	38	7%	9%
Cc1c(C(=O)NCc2ccc3c(c2)OCCO3)sc(=O)n1Cc1ccc(C(=O)N(C)C)cc1	.	2%	-2%	20	?	?
Cc1ccc(-n2c(-c3ccccc3)c[n+]3c2CCc2ccccc2-3)c(C)c1	?	23µM*	?	-99*	0.037µM*	0.21µM*
SMILES	ELG1 repair inh	HT1080-NT tox	HT1080 IDH1KD tx	IL-1B inflam inh	DT40 TDP1 no CPT	DT40 TDP1 CPT
CC1CN(CC(O)c2ccc(Br)cc2)CCO1 (centres undefined)	.	?	1%	6	-6%	22%
O=C(CCc1ccc(Oc2cc([N+](=O)[O-])cc([N+](=O)[O-])c2)cc1)N1CCCCCC1	?	-13%	-14%	?	?	18µM*
OC(CNc1ncnc2sccc12)c1ccccc1 (centres undefined)	?	?	?	-24	5.2µM*	4.1µM*
CCn1cc(C(=O)NC(C)CCc2ccccc2)c(=O)c2cc(S(=O)(=O)N(C)C)ccc21 (centres undefined)	21µM*	0%	-23%	-28	-28%	-16%
O=C(CSc1nc2ccccc2o1)N/N=C/c1ccccc1	?	7%	2%	-14	-15%	-20%
Cc1ccccc1NC(=S)N(Cc1ccccn1)Cc1ccccc1Cl	-5%	-2%	0%	?	?	?
COC(=O)c1cc2sccc2n1CC(=O)Nc1ccc(C)cc1C	.	.	.	.	-23%	-26%
CCCCn1c(SCC(=O)NCc2ccco2)nc2ccc(N3CCOCC3)cc2c1=O	-28%	-29%	?	22	?	?
COc1ccc(CC2(CO)COc3ccccc3C2=O)cc1 (centres undefined)	.	?	?	24	16µM*	?
O=C(CSc1n[nH]c(-c2ccccc2)n1)c1ccccc1	?	?	3%	9	?	?
Cc1ccccc1NC(=O)COC(=O)c1ccc(S(=O)(=O)N2CCCC2)cc1	26%	9%	14%	15	27%	13%
COc1ccc(Cl)cc1NC(=O)CCN1C(=O)C2C3CCC(C3)C2C1=O (centres undefined)	20%	5%	0%	-9	4%	11%
CCCCNc1c(-c2cccc(SC3CCCCC3)c2)nc2ccc(Cl)cn12	?	0%	-21%	-9	?	?
COc1ccccc1Nc1cc(C)nc2c(C)cccc12	.	-18%	-10%	-27	-26%	-30%
COc1ccc2cc(C3CC(c4cccs4)=NN3C(C)=O)c(Cl)nc2c1 (centres undefined)	5%	9%	13%	10	-8%	0%
COc1ccc(C)cc1S(=O)(=O)N1CCN(C(=O)c2ncoc2-c2ccc(C)cc2)CC1	-14%	-13%	-15%	-53*	-16%	-25%
COc1ccc(OC)c(S(=O)(=O)N/N=C\c2cn(CC(N)=O)c3ccccc23)c1	?	-22%	?	i	?	13µM*

High-throughput results from PubChem BioAssay.
